From the antibiotic and cytotoxicity screens of Wong et al. (2023)
The campaign covered roughly 39,000 compounds. About 500 (1.3%) were called active. Only a selection was taken, and actives are over-represented in it overall.

test system: S. aureus RN4220; experiment: growth inhibition call (relative growth <= 0.2); conditions: 50 µM

| SMILES | growth inhibition call |
| --- | --- |
| O=C1OCCN/C1=C/C(=O)c1ccccc1 | inactive |
| Nc1ncnc2c1ncn2[C@H]1O[C@@H](CO)[C@H](O)[C@@H]1O | inactive |
| CC(=O)OC1(C(C)=O)CCC2C3C=C(C)C4=CC(=O)CCC4(C)C3CCC21C (configuration not stated) | inactive |
| C[C@@H]1CCCCO[C@@H](CN(C)S(=O)(=O)c2cccs2)[C@H](C)CN([C@H](C)CO)C(=O)c2cc(NC(=O)Nc3ccc(F)cc3)ccc2O1 | inactive |
| CO[C@H](CN(C)C(=O)Nc1ccc(C(F)(F)F)cc1)[C@H](C)CN(Cc1ccccc1Cl)[C@@H](C)CO | inactive |
| NNCCc1ccccc1.O=S(=O)(O)O | inactive |
| Cc1noc(C)c1S(=O)(=O)Nc1ccc2c(c1)C(=O)N([C@@H](C)CO)C[C@@H](C)[C@@H](CN(C)C(=O)NC(C)C)O2 | inactive |
| O=C(O)c1c(Br)c(Br)c(Br)c(Br)c1-c1c2ccc(=O)cc-2oc2cc(O)ccc12 | active |
| C[C@H](CO)N1C[C@H](C)[C@@H](CN(C)S(C)(=O)=O)Oc2c(NC(=O)Nc3ccc(C(F)(F)F)cc3)cccc2C1=O | inactive |
| COC1(NC(=O)CSCC#N)C(=O)N2C(C(=O)[O-])=C(CSc3nnnn3C)CSC21.[Na+] (configuration not stated) | active |
| CN1CCN(CC#N)C(=O)C12CCN([C@H]1CCOC1)CC2 | inactive |
| C[C@@H]1CCCCO[C@H](CN(C)S(=O)(=O)c2ccc(Cl)cc2)[C@@H](C)CN([C@H](C)CO)C(=O)c2cc(NS(=O)(=O)c3ccc(F)cc3)ccc2O1 | inactive |
| C[C@H]1CN([C@@H](C)CO)C(=O)c2c(c3ccccc3n2C)-c2ccccc2CO[C@H]1CN(C)Cc1ccc(C(=O)O)cc1 | inactive |
| COc1ccc(S(=O)(=O)N(C)C[C@@H]2Oc3ccc(NC(=O)c4ccncc4)cc3C(=O)N([C@H](C)CO)C[C@H]2C)cc1 | inactive |
| C[C@H](CO)N1C[C@H](C)[C@@H](CN(C)S(=O)(=O)c2ccccc2)OCCCC[C@H](C)Oc2ccc(NC(=O)c3ccccc3)cc2C1=O | inactive |
| COC(=O)c1c2oc(c1C(=O)OC)C(=O)N[C@H](Cc1ccccc1)Cn1cc(nn1)[C@@H](Cc1ccccc1)NC(=O)N[C@@H](COC(=O)NCCCCCC(=O)NO)CC2 | inactive |
| C[C@H](CO)N1C[C@H](C)[C@@H](CN(C)C(=O)CCN2CCCCC2)Oc2ncc(C#CCN(C)C)cc2C1=O | inactive |
| COC(=O)[C@@H](N)Cc1ccc(-n2cc(CCC(=O)NO)nn2)cc1 | active |
| C[C@@H]1CN([C@H](C)CO)S(=O)(=O)c2ccc(-c3ccncc3)cc2O[C@H]1CN(C)C(=O)c1ccc2c(c1)OCO2 | inactive |
| Cc1ccccc1[C@@H](c1ncccc1C)N(C)C(=O)C1CCN(CCOc2ccc3ccccc3c2)CC1 | inactive |
| CC(C)NC(=O)N(C)C[C@@H]1Oc2ccc(NC(=O)C3CCCCC3)cc2CC(=O)N([C@H](C)CO)C[C@H]1C | inactive |

| SMILES | growth inhibition call |
| --- | --- |
| Cc1noc(C)c1NC(=O)Nc1cccc2c1O[C@H](CN(C)S(=O)(=O)c1cn(C)cn1)[C@H](C)CN([C@@H](C)CO)C2=O | inactive |
| C[C@H]1CN([C@@H](C)CO)S(=O)(=O)c2ccc(Br)cc2O[C@H]1CN(C)S(=O)(=O)c1ccccc1 | inactive |
| CC(C)C[C@H]1NC(=O)[C@@H](CCCN)NC(=O)[C@H](C(C)C)NC(=O)[C@H]2CCCN2C(=O)[C@@H](Cc2ccccc2)NC(=O)[C@@H](CC(C)C)NC(=O)[C@@H](CCCN)NC(=O)[C@H](C(C)C)NC(=O)[C@H]2CCCN2C(=O)[C@@H](Cc2ccccc2)NC1=O | inactive |
| C[C@@H]1CCCCO[C@@H](CN(C)C(=O)NC2CCCCC2)[C@H](C)CN([C@H](C)CO)C(=O)c2cc(NS(=O)(=O)c3cccs3)ccc2O1 | inactive |
| O=C(C[C@@H]1CC[C@H]2[C@@H](COC[C@@H](O)CN2S(=O)(=O)c2ccc(Cl)cc2)O1)NCC1CCCCC1 | active |
| C[C@H]1CCCCO[C@H](CN(C)CC2CC2)[C@@H](C)CN([C@@H](C)CO)C(=O)c2cc(NC(=O)Nc3ccc(C(F)(F)F)cc3)ccc2O1 | inactive |
| C[C@H](CO)N1C[C@H](C)[C@@H](CN(C)S(=O)(=O)c2cn(C)cn2)Oc2ccc(NC(=O)Nc3ccc4c(c3)OCO4)cc2CC1=O | inactive |
| Cc1onc(-c2c(Cl)cccc2Cl)c1C(=O)NC1C(=O)N2C1SC(C)(C)C2C(=O)[O-].[Na+] (configuration not stated) | active |
| O=C(C[C@H]1C[C@@H]2c3cc(NC(=O)Nc4ccc(C(F)(F)F)cc4)ccc3O[C@@H]2[C@H](CO)O1)NCCc1ccccc1 | inactive |
| Oc1ccc(O)cc1 | inactive |
| CC(=O)C1C(=O)C=C(C)OC1=O (configuration not stated) | inactive |
| C[C@@H]1CN([C@H](C)CO)C(=O)Cc2cc(NS(=O)(=O)c3ccc(Cl)cc3)ccc2O[C@@H]1CN(C)S(C)(=O)=O | inactive |
| CC1CC2C3CCC4=CC(=O)C=CC4(C)C3(Cl)C(O)CC2(C)C1(OC(=O)c1ccco1)C(=O)CCl (configuration not stated) | inactive |
| CC(C)NC(=O)Nc1ccc2c(c1)C(=O)N([C@H](C)CO)C[C@H](C)[C@@H](CN(C)C(=O)Nc1ccc(F)cc1)OCCCC[C@H](C)O2 | inactive |
| C[C@@H]1CN([C@@H](C)CO)C(=O)CCCn2cc(nn2)CO[C@H]1CN(C)C(=O)C1CC1 | inactive |
| CC(=O)OCC1=C(C(=O)[O-])N2C(=O)C(NC(=O)Cc3cccs3)C2SC1.[Na+] (configuration not stated) | active |
| C[C@@H]1CN([C@H](C)CO)C(=O)Cc2cc(NS(C)(=O)=O)ccc2O[C@H]1CN(C)S(=O)(=O)c1cn(C)cn1 | inactive |
| O=C(N[C@@H](c1ccc2c(c1)OCO2)c1ccccn1)C1CCN(CCOc2ccc(Cl)cc2Cl)CC1 | inactive |
| CS(=O)(=O)N1C[C@@H]2OCC[C@@H]2[C@H](C(=O)NCc2cccnc2)C1 | inactive |
| CO[C@@H](CN(C)C(=O)C1CCOCC1)[C@H](C)CN(C(=O)Nc1ccc(C(F)(F)F)cc1)[C@@H](C)CO | active |
| CC(O)C1C(=O)N2C(C(=O)[O-])=C(SC3Cn4cnc[n+]4C3)C(C)C12 (configuration not stated) | inactive |
